Data taken from PubChem BioAssay.
Activity calls are given as the source filed them. Unless noted, how the calls were made is not given here.

Key:
[1] = HepG2 liver cancer cell viability effects, profiling panel, resazurin fluorescence, 24 h, PK04 Diversity Set (AID 1172); conditions: higher = more signal
[2] = basal S. cerevisiae growth modulation, no modifier, primary screen, OD600, strain BY4716, 24 h, basal condition (AID 1173); conditions: OD600, 24 h, higher = more signal, called active from +8 up or from −8 down
[3] = MM1S myeloma cell viability, profiling panel, resazurin fluorescence, basal, 24 h, PK04 Diversity Set (AID 1174); conditions: higher = more signal, called active from +8 up or from −8 down;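 further: MM1S multiple myeloma cell line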
[4] = molecular target: Dihydroorotate dehydrogenase (quinone), mitochondrial (Plasmodium falciparum (isolate 3D7)) (UniProt Q08210); assay: PfDHODH enzyme inhibitors, primary screen, biochemical, C-terminal His tag, absorbance 600 nm (AID 1175); conditions: DCIP absorbance 600 nm, higher = more signal, called active from +8 up or from −8 down;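 further: recombinant parasite enzyme with a five histidine tag at its C terminus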
Sequence of Dihydroorotate dehydrogenase (quinone), mitochondrial (Plasmodium falciparum (isolate 3D7)) (Q08210 whole entry, looked up): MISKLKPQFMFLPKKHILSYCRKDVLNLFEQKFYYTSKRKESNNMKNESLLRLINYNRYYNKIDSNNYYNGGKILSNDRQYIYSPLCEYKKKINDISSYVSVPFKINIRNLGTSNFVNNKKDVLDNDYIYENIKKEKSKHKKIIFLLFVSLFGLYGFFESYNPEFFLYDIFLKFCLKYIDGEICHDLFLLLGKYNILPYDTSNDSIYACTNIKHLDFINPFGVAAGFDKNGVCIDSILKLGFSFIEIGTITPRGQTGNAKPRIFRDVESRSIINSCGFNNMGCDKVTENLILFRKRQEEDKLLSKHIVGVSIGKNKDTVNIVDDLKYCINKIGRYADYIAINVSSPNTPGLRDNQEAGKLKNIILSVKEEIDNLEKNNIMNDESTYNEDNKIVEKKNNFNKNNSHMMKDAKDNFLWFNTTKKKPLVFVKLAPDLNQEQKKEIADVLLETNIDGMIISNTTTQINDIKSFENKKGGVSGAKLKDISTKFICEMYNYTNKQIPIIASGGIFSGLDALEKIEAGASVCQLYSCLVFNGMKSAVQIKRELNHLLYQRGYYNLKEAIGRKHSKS

[5] = P. aeruginosa biofilm formation inhibitors, primary screen, strain PAO1, LB-PBS medium, absorbance 600 nm (AID 1176); conditions: P. aeruginosa PAO1 growth/biofilm, A600, 12 h; higher = more signal
[6] = S. cerevisiae RM11-1a growth modifiers, primary screen, strain RM11-1a, OD600, basal, 24 h (AID 1177); conditions: OD600, 24 h, higher = more signal, called active from +8 up or from −8 down;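 further: cultures grown under basal conditions with no added stressor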
[7] = E. coli acrAB mutant growth effects, primary screen, E. coli filamentation inducers, strain DRC39, OD650, 24 h (AID 1178); conditions: higher = more signal, called active from +8 up or from −8 down;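 further: growth measured as culture turbidity by optical density at 650 nm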
[8] = E. coli acrAB mutant growth effects, primary screen, E. coli filamentation inducers, strain DRC39, OD650, 48 h (AID 1179);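 further: screen aims at cell division blockers that make cells filament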; conditions: E. coli DRC39 delta-acrAB growth, higher = more signal, called active from +8 up or from −8 down
[9] = RPMI8226 myeloma cell viability, profiling panel, resazurin fluorescence, basal, 24 h, PK04 Diversity Set (AID 1180); conditions: higher = more signal;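 further: RPMI8826 multiple myeloma cell line at 5000 cells per well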
[10] = molecular target: E3 ubiquitin-protein ligase XIAP (Homo sapiens) (UniProt P98170); assay: XIAP binders, primary screen, biophysical, small-molecule microarray, fluorescence 635 nm (AID 1181); conditions: small-molecule microarray binding, higher = more signal;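 further: score merges 667 nm emission and signal to noise over triplicate slides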
Sequence of E3 ubiquitin-protein ligase XIAP (Homo sapiens) (P98170 whole entry, looked up): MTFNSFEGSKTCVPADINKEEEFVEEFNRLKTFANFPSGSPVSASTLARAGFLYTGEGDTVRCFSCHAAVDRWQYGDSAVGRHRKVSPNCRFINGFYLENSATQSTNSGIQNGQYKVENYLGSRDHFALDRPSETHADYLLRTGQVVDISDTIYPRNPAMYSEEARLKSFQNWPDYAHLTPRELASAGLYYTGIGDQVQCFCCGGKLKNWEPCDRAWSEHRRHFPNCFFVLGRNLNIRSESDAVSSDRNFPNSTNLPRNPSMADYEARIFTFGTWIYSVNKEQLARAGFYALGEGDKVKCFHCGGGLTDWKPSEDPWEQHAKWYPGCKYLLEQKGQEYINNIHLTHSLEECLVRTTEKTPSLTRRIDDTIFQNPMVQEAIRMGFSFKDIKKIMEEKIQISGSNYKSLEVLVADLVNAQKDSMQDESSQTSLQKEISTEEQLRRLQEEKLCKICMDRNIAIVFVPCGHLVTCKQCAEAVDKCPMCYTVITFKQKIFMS

[11] = test system: XIP peptide (Xip251-270) binding; assay: small-molecule binders of XIP peptide, primary screen, biochemical, small-molecule microarray, fluorescence 635/667 nm, 0.1 µg/mL protein (AID 1182); conditions: fluorescent protein binding, 635 nm, higher = more signal, called active from +8 up or from −8 down
[12] = test system: XIP peptide (Xip251-270); assay: small-molecule binders of XIP peptide, primary screen, biochemical, small-molecule microarray, fluorescence 635/667 nm, 0.5 µg/mL protein (AID 1183); conditions: small-molecule microarray binding, fluorescence 635 nm; higher = more signal
[13] = Plasmodium falciparum growth inhibition, primary screen, strain 3D7, DAPI fluorescence, 100 nL (AID 1184);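 further: parasites grown inside human red blood cells in medium with human serum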; conditions: P. falciparum 3D7 growth, 3 d, higher = more signal
[14] = molecular target: Homeobox protein Hox-A13 (Mus musculus) (UniProt Q62424); assay: inhibitors of HoxA13-DNA binding, primary screen, biochemical, fluorescence polarization, labeled oligonucleotide (AID 1185); conditions: 15 min, higher = more signal, called active from +8 up or from −8 down
Sequence of Homeobox protein Hox-A13 (Mus musculus) (Q62424 whole entry, looked up): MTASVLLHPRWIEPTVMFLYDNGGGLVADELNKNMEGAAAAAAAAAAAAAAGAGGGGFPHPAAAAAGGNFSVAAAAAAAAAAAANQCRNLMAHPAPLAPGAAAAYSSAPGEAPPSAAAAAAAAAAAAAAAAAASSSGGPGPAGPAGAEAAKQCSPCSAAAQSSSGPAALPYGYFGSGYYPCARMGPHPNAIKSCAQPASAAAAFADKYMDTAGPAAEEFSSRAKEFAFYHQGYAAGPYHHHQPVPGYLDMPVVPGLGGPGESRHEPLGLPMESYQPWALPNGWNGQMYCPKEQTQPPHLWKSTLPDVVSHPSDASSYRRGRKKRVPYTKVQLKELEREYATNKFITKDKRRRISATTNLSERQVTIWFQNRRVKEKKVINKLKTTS

[15] = inhibitors of hydroxyurea-induced Chk1 phosphorylation, primary screen, imaging, HeLa, phospho-Chk1 antibody, percent positive cells (AID 1186); conditions: hydroxyurea-induced phospho-Chk1 immunofluorescence imaging, higher = more signal
[16] = inhibitors of hydroxyurea-induced Chk1 phosphorylation, primary screen, imaging, HeLa, phospho-Chk1 nuclear intensity (AID 1187); conditions: hydroxyurea-induced phospho-Chk1 immunofluorescence imaging, higher = more signal

Question: With `CCCCN1CC=CC23O[C@@H]4/C=C\CCC(C)OC(=O)C4[C@H]2C(=O)N(CCCO)[C@@H]3C1=O` (some centres undefined) as the molecule, how does the z-score [1] read?
Answer: The z-score was 0.0917.

Question: And the z-score [2]?
Answer: The z-score was 1.04 (inactive).

Question: And the z-score [3]?
Answer: The z-score was 0.0853 (inactive).

Question: What about the composite z-score [4] of the same molecule?
Answer: The composite z-score was -0.0558 (inactive).

Question: And the z-score [5]?
Answer: Its z-score is -0.112 (inactive).

Question: And the z-score [6]?
Answer: The z-score was 0.487 (inactive).

Question: And the z-score [7]?
Answer: The z-score was 0.0475 (inactive).

Question: And the z-score [8]?
Answer: The z-score was -0.154 (inactive).

Question: What about the z-score [9] of the same molecule?
Answer: Its z-score is 0.79.

Question: What about the composite z-score [10] of the same molecule?
Answer: Its composite z-score is -0.267.

Question: And the composite z-score [11]?
Answer: The composite z-score was -0.571 (inactive).

Question: What about the composite z-score [12] of the same molecule?
Answer: Its composite z-score is 0.214.

Question: And the z-score [13]?
Answer: The z-score was 0.544.

Question: And the z-score [14]?
Answer: Its z-score is -3.97 (inactive).

Question: And the z-score [15]?
Answer: Its z-score is 0.331 (inactive).

Question: And the z-score [16]?
Answer: Its z-score is -0.112 (inactive).

Question: What does the source list for `COc1cc2c(cc1O)C(C1CC1)N(Cc1cccc(OC(F)(F)F)c1)CC2` (centres undefined)?
Answer: z-score [1]: -0.882; z-score [2]: -5.59 (inactive); z-score [3]: -3.32 (inactive); composite z-score [4]: -3.64 (inactive); z-score [5]: -0.0344 (inactive); z-score [6]: 0.002 (inactive); z-score [7]: 0.213 (inactive); z-score [8]: -0.0239 (inactive); z-score [9]: -2.84; composite z-score [10]: 0.0674; composite z-score [11]: 0.676 (inactive); composite z-score [12]: 0.651; z-score [13]: -1.8; z-score [14]: -5.17 (inactive); z-score [15]: 0.433 (inactive); z-score [16]: 0.678 (inactive)

Question: Which results are given for `CN(C)C(=O)[C@]1(Cc2ccccc2CN=[N+]=[N-])N=C(c2ccc(OCCCO)cc2)O[C@@H]1c1ccccc1`?
Answer: z-score [1]: 0.747; z-score [2]: -0.948 (inactive); z-score [3]: -0.535 (inactive); composite z-score [4]: -0.366 (inactive); z-score [5]: -0.137 (inactive); z-score [6]: 0.787 (inactive); z-score [7]: 0.294 (inactive); z-score [8]: -0.296 (inactive); z-score [9]: -1.16; composite z-score [10]: -0.127; composite z-score [11]: 0.908 (inactive); composite z-score [12]: 0.738; z-score [13]: -2.78; z-score [14]: -6.11 (inactive); z-score [15]: -0.52 (inactive); z-score [16]: -0.266 (inactive)

Question: For `COCC(=C=CC[C@H](O)c1ccc(CO)o1)CCO`, which z-score [1] is on record?
Answer: Its z-score is -0.116.

Question: What about the z-score [2] of the same molecule?
Answer: The z-score was -1.63 (inactive).

Question: And the z-score [3]?
Answer: Its z-score is -0.0463 (inactive).

Question: And the composite z-score [4]?
Answer: The composite z-score was -2.35 (inactive).

Question: And the z-score [5]?
Answer: The z-score was -0.165 (inactive).

Question: And the z-score [6]?
Answer: Its z-score is 0.256 (inactive).

Question: And the z-score [7]?
Answer: The z-score was -0.401 (inactive).

Question: What about the z-score [8] of the same molecule?
Answer: Its z-score is -0.524 (inactive).

Question: What about the z-score [9] of the same molecule?
Answer: The z-score was 0.036.

Question: What about the composite z-score [10] of the same molecule?
Answer: The composite z-score was 0.536.

Question: What about the composite z-score [11] of the same molecule?
Answer: Its composite z-score is -0.224 (inactive).

Question: What about the composite z-score [12] of the same molecule?
Answer: The composite z-score was 0.297.

Question: And the z-score [13]?
Answer: Its z-score is 1.08.

Question: And the z-score [14]?
Answer: The z-score was -3.75 (inactive).

Question: And the z-score [15]?
Answer: Its z-score is 0.625 (inactive).

Question: What about the z-score [16] of the same molecule?
Answer: Its z-score is 0.295 (inactive).

Question: With `CC(C)(C)OC(=O)COc1cccc(C(=O)CCN2CCOCC2)c1` as the molecule, how does the z-score [1] read?
Answer: Its z-score is 0.454.

Question: And the z-score [2]?
Answer: The z-score was -10.3 (active).

Question: And the z-score [3]?
Answer: Its z-score is -0.971 (inactive).

Question: And the composite z-score [4]?
Answer: The composite z-score was -3.31 (inactive).

Question: And the z-score [5]?
Answer: The z-score was -1.03 (inactive).

Question: And the z-score [6]?
Answer: The z-score was -0.616 (inactive).

Question: And the z-score [7]?
Answer: Its z-score is 0.215 (inactive).

Question: What about the z-score [8] of the same molecule?
Answer: Its z-score is 0.0359 (inactive).

Question: What about the z-score [9] of the same molecule?
Answer: Its z-score is -3.51.

Question: What about the composite z-score [10] of the same molecule?
Answer: The composite z-score was -0.203.

Question: What about the composite z-score [11] of the same molecule?
Answer: The composite z-score was 0.123 (inactive).

Question: What about the composite z-score [12] of the same molecule?
Answer: The composite z-score was 0.248.

Question: What about the z-score [13] of the same molecule?
Answer: The z-score was -0.367.

Question: What about the z-score [14] of the same molecule?
Answer: Its z-score is -1.11 (inactive).

Question: What about the z-score [15] of the same molecule?
Answer: The z-score was -0.118 (inactive).

Question: What about the z-score [16] of the same molecule?
Answer: Its z-score is 0.0155 (inactive).

Question: Which results are given for `[N-]=[N+]=Nc1ccccc1[C@@H]1OC(c2ccc(OCCCO)cc2)=N[C@]1(Cc1ccccc1)C(=O)O`?
Answer: z-score [1]: 0.841; z-score [2]: 0.307 (inactive); z-score [3]: 0.492 (inactive); composite z-score [4]: 1.72 (inactive); z-score [5]: -0.664 (inactive); z-score [6]: 2.5 (inactive); z-score [7]: 2.46 (inactive); z-score [8]: 0.921 (inactive); z-score [9]: 0.514; composite z-score [10]: 0.0269; composite z-score [11]: 0.315 (inactive); composite z-score [12]: 0.721; z-score [13]: -1.85; z-score [14]: -4.29 (inactive); z-score [15]: -0.178 (inactive); z-score [16]: 0.168 (inactive)

Question: With `O=C(NCCN1CCOCC1)[C@@H]1c2ccccc2C(=O)N(C2Cc3ccccc3C2)[C@H]1c1ccc(CO)cc1` as the molecule, how does the z-score [1] read?
Answer: The z-score was -0.174.

Question: What about the z-score [2] of the same molecule?
Answer: Its z-score is -0.633 (inactive).

Question: And the z-score [3]?
Answer: The z-score was 0.886 (inactive).

Question: What about the composite z-score [4] of the same molecule?
Answer: Its composite z-score is -1.79 (inactive).

Question: What about the z-score [5] of the same molecule?
Answer: The z-score was 0.404 (inactive).

Question: And the z-score [6]?
Answer: Its z-score is -1.44 (inactive).

Question: What about the z-score [7] of the same molecule?
Answer: The z-score was 0.638 (inactive).

Question: What about the z-score [8] of the same molecule?
Answer: Its z-score is 1.07 (inactive).

Question: What about the z-score [9] of the same molecule?
Answer: The z-score was 0.142.

Question: What about the composite z-score [10] of the same molecule?
Answer: The composite z-score was 0.164.

Question: And the composite z-score [11]?
Answer: The composite z-score was 1.54 (inactive).

Question: What about the composite z-score [12] of the same molecule?
Answer: Its composite z-score is 0.584.

Question: What about the z-score [13] of the same molecule?
Answer: Its z-score is -0.98.

Question: And the z-score [14]?
Answer: Its z-score is -3.28 (inactive).

Question: And the z-score [15]?
Answer: The z-score was -0.61 (inactive).

Question: What about the z-score [16] of the same molecule?
Answer: The z-score was -0.411 (inactive).

Question: Which results are given for `CC(=O)NCCCC[C@@H]1NC(=O)[C@@H]2C[C@H](C(=O)NCCCCCN)[C@H](c3ccc(O)cc3)N2C1=O`?
Answer: z-score [1]: -0.714; z-score [2]: -0.12 (inactive); z-score [3]: 0.707 (inactive); composite z-score [4]: 0.143 (inactive); z-score [5]: 0.0094 (inactive); z-score [6]: -0.0659 (inactive); z-score [7]: -0.139 (inactive); z-score [8]: -0.515 (inactive); z-score [9]: 0.0794; composite z-score [10]: 0.492; composite z-score [11]: 0.0292 (inactive); composite z-score [12]: 0.891; z-score [13]: -1.13; z-score [14]: -3.21 (inactive); z-score [15]: 0.156 (inactive); z-score [16]: 0.317 (inactive)

Question: What does the source list for `[N-]=[N+]=Nc1ccccc1[C@@H]1OC(c2ccc(OCCCO)cc2)=N[C@]1(Cc1ccccc1)C(=O)N1CCCCC1`?
Answer: z-score [1]: -0.819; z-score [2]: -0.592 (inactive); z-score [3]: -3.26 (inactive); composite z-score [4]: -0.128 (inactive); z-score [5]: 0.109 (inactive); z-score [6]: 1.08 (inactive); z-score [7]: 0.241 (inactive); z-score [8]: 0.174 (inactive); z-score [9]: -3.5; composite z-score [10]: 0.0512; composite z-score [11]: 3.82 (inactive); composite z-score [12]: 0.806; z-score [13]: -2.38; z-score [14]: -4.3 (inactive); z-score [15]: -0.23 (inactive); z-score [16]: -0.606 (inactive)
